As usually defined, the AC50 is the concentration at which the activity in the assay is half-maximal.

The structures appear in SMILES notation. Where a structure was tested more than once in an assay, its records may differ in their call. Activity calls are given as the source filed them. How the source made its calls: active means hit-call score of the fitted dose curve at least 0.9, where 1 is the maximum; inactive means score below 0.9.

This test in a line: APR_HepG2_MitoMass_24hr: Apredica 24-hour HepG2 Assay for Mitochondrial Mass (AID 2282912). Particulars: high-content imaging, actives raise or lower the signal. Here is the method:
APR_HepG2_24hr is a cell-based, multiplexed-readout assay that uses HepG2, a human liver cell line, with measurements taken at 24 hours after chemical dosing in a 384-well plate.APR_HepG2_MitoMass_24hr is one of 10 assay component(s) measured or calculated from the APR_HepG2_24hr assay. It is designed to make measurements of cell phenotype, a form of morphology reporter, as detected with fluorescence intensity signals by HCS Fluorescent Imaging technology.Data from the assay component APR_HepG2_MitoMass_24hr was analyzed into 1 assay endpoint. This assay endpoint, APR_HepG2_MitoMass_24hr, was analyzed with bidirectional fitting relative to DMSO as the negative control and baseline of activity. Using a type of morphology reporter, gain or loss-of-signal activity can be used to understand changes in the signaling. Furthermore, this assay endpoint can be referred to as a primary readout, because this assay has produced multiple assay endpoints where this one serves a signaling function. To generalize the intended target to other relatable targets, this assay endpoint is annotated to the cell morphology intended target family, where the subfamily is organelle conformation.
Cells were treated with dimethyl sulfoxide (DMSO) as a solvent control at a final concentration of 0.5% v/v or with compounds in DMSO with a resulting final DMSO concentration of 0.5% v/v. Compound treatment was done at concentrations of 0.39, 0.78, 1.56, 3.12, 6.24, 12.5, 25, 50, 100, and 200 uM in duplicate on each plate. Cells were treated with compounds for 1, 24, or 72 hr. Carbonyl […] m-chloro-phenylhydrazone (CCCP) and taxol were used as positive controls for mitochondrial function and cytoskeletal stability, respectively; DMSO served as the negative control for this experiment. Cells were fixed by the direct addition of 50 uL formaldehyde in Hank's Balanced Salt Solution (HBSS) to a final concentration of 3.7%. After incubation in the fixation medium for 30 min at room temperature (293-298 K), cells were rinsed twice with HBSS and treated with cell permeabilization buffer (16 uL of 0.5% Triton X-100) for 10 min at room temperature (293-298 K) before labeling. For mitochondrial membrane potential and mitochondrial measurements, pre-fixed cells were incubated with 50 uL of MitoTracker Red CMXRos (Invitrogen) at a concentration of 250 nM for 30 min before fixation. In the remaining cases, post-fixed cells were labeled by incubation with a multiplexed mixture of primary antibodies in HBSS for 60 min at room temperature (293-298 K) to detect immunoreactivity of c-Jun (1:500), phospho-histone H3 (1:100), phospho-histone H2A.x (1:200), p53 (1:400), alpha-tubulin (1:200) and Hoechst 33342 (2 ug/mL). Cells were labeled for multiplexed imaging on two separate plates: a) Hoechst 33342, MitoTracker Red, phospho-histone H3, and alpha-tubulin, and b) Hoechst 33342, phospho-histone H2A.x, and c-Jun. A final rinse with HBSS (50 uL) was performed before analysis. The primary and secondary antibodies for the proteins were phospho-histone H3 (rabbit anti-phospho-histone H3 and FITC-donkey anti-rabbit IgG), phospho-histone H2A.x (mouse anti-phospho-histone H2A.x and FITC-donkey anti-mouse IgG), c-Jun (rabbit anti-phospho-c-Jun and Cy3-donkey anti-rabbit IgG), p53 (sheep anti-p53 and Cy5-donkey anti-sheep IgG), alpha-tubulin (mouse anti-alpha-tubulin and Cy5-donkey anti-mouse IgG). These antibodies are available as the CellCiphr HepG2 assay kit (Millipore).Digital images of each well were captured using a Cellomics ArrayScan VTI (Thermo Scientific Cellomics) (0.8 NA objective, 0.63x optical coupler, and XF-93 filter set) at 20x magnification. The images were acquired using the autofocus feature of the ArrayScan instrument, which entails the following steps. First, the camera focuses on channel 1 (Hoechst 33342), where nuclei are identified. Second, a Z offset of 1 um is used for capturing mitochondria (MitoTracker Red). […]
In the case of `CC(C)(C)c1cc(O)ccc1O`, the AC50 was 151 µM (active).

With `O=c1[nH]c(=O)[nH]c(=O)[nH]1`, the result was inactive.

Consider `C[C@]12CCC(=O)C[C@@H]1CC[C@@H]1[C@@H]2CC[C@]2(C)[C@@H](O)CC[C@@H]12`, for which the molecule was classed as inactive.

With `O=C1C2(Cl)C3(Cl)C4(Cl)C(Cl)(Cl)C5(Cl)C3(Cl)C1(Cl)C5(Cl)C24Cl` (centres undefined), the molecule was called inactive.

As to `ClCC(Cl)CCl`, the molecule was called inactive.

Consider `CC(C)(c1ccccc1)c1ccc(O)c(C(C)(C)c2ccccc2)c1`, for which the outcome was inactive.

On to `CN(C)N=O`, for which the molecule was called inactive.

Consider `O=C(O)C(F)(F)C(F)(F)C(F)(F)C(F)(F)C(F)(F)C(F)(F)F`, for which the molecule was called inactive.

With `NC(=O)O`, the AC50 is 59.3 µM (active).

`Oc1cccc2cccnc12`: the outcome was inactive.

As for `CCCCCCCCc1ccc(O)cc1`, the molecule was classed as inactive.

For `CC(C)(C)CC(C)(C)c1ccc(O)cc1`, the result was inactive.

On to `COc1cc(-c2ccc(N)c(OC)c2)ccc1N`, for which the call was inactive.

Take `CC12CC1(C)C(=O)N(c1cc(Cl)cc(Cl)c1)C2=O` (centres undefined): the molecule was called inactive.

`ClC1(Cl)C2(Cl)C3(Cl)C4(Cl)C(Cl)(Cl)C5(Cl)C3(Cl)C1(Cl)C5(Cl)C24Cl` (centres undefined): the molecule was called inactive.

In the case of `CC(C)(OO)c1ccccc1`, the molecule was classed as inactive.

For the molecule `O=C(O)C(Cl)(Cl)Cl`, the call was inactive and the AC50 was 161 µM (active).

On to `C=CC(=O)OCCCCCC(C)C`, for which the call was inactive.

In the case of `CC(=O)[O][Hg][c]1ccccc1`, the result was inactive.

For `CCN1CCC2(CC1)COc1cc3c(cc12)N(C(=O)c1ccc(-c2ccc(-c4nnc(C)o4)cc2C)cc1)CC3`, the AC50 was 7.43 µM (active).

On to `C=C(C)C(=O)[O][Sn]([CH2]CCC)([CH2]CCC)[CH2]CCC`, for which the concentration at half-maximal activity (AC50) was 0.226 µM (active).

Consider `O=C(O)C(F)(F)C(F)(F)C(F)(F)C(F)(F)C(F)(F)C(F)(F)C(F)(F)C(F)(F)C(F)(F)C(F)(F)F`, for which the AC50 was 76.3 µM (active).

For `CCC(=O)C(CC(C)N(C)C)(c1ccccc1)c1ccccc1` (centres undefined), the call was inactive.

Take `Cn1sc(Cl)cc1=O`: the concentration at half-maximal activity (AC50) is 117 µM (active).

Take `CCC(C)(C)c1ccc(O)c(C(C)(C)CC)c1`: the call was inactive.

Take `Cc1ccccc1N`: the outcome was inactive.

For the molecule `C[C@@H]1C[C@@H]([C@H](O)CC2CC(=O)NC(=O)C2)C(=O)[C@@H](C)C1`, the result was inactive.

With `O=C(Nc1ccc2[nH]ccc2c1)c1cc2cc(F)ccc2n1Cc1cccc(F)c1`, the result was inactive.

The values above are taken from PubChem BioAssay (EPA / NIEHS).
